Laboratory results reported in paper PMC12136788.
Residue numbers refer to the chain shown, from its start. Over roughly 5,800 sequences, “enrichment r” has its median near 0.54; the highest 2% begin near 16. The entries come from a sample that favours the highest values as a whole.

B1: chrX:48700291:48700392:+|CDS|ENSG00000101945|unk|FALSE|unique (ssRNA)
RNA: GGGAGUUCUACAGUCCGACGAUCGCUCCGUCGCUGGGAGCAGGAGCUCAAUGCCAAGCGCAGCCAUCUGGGACGCAUCACUGUAGAGAAUGAGGUGGACCUGGACGGCCCUCCGCGGGCCUUCGUGUACAUCAAUGAGUACCGCAACAGAGGAUUGAGCAUCA
B2: chr20:13714314:13714426:-|3pUTR|ENSG00000089048|unk|total|mutant (ssRNA)
RNA: GGGAGUUCUACAGUCCGACGAUCUUUUUCCCGCCAUAAAGGAUGGAAGUCAAGAACUUUUUGUUGUUCCGUCAUGUUAAGUACCGUUUAUGAAAUUAACUUGUAAAUAAAAGUGUAAAAUAUUUUCAUUAUUUUGUACCGCACCAACAGAGGAUUGAGCAUCA
B3: chr11:69651696:69651723:+|3pUTR|ENSG00000110092|msi1_unk|FALSE|overlapping (ssRNA)
RNA: GGGAGUUCUACAGUCCGACGAUCGAGGAUUAGGUUCCAUCCUUUACGUGUUUAAAAAAAAGCAUAAAAACAUUUUAAAAACAUAGAAAAAUUCAGCAAACCAUUUUUAAAGUAGAAGAGGGUUUUAGGUAGAAAAACAUAUUCCAACAGAGGAUUGAGCAUCA
B4: chr20:13714314:13714426:-|3pUTR|ENSG00000089048|unk|FALSE|unique (ssRNA)
RNA: B2 RNA with C30U, C31A, C68U, C69A, C83U, C84A, C138U, C139A
B5: chr2:206311781:206311882:+|3pUTR|ENSG00000204186|unk|FALSE|unique (ssRNA)
RNA: GGGAGUUCUACAGUCCGACGAUCUAGUGUUUAGAGUCCUUUCAUUUUAAGAUUCAGAAACAGCCUUUGUCCAACAUUUUCUGUAGAAGAACUUCAUCUUAAUUUAUGUCACAAAAUAAUUUAGCACCGUAUAUAGAAUUUUGUCAACAGAGGAUUGAGCAUCA
B6: chr11:69651696:69651723:+|3pUTR|ENSG00000110092|msi1_unk|total|mutant (ssRNA)
RNA: B3 RNA with U30C, A31C, U83C, A84C, U112C, A113C, U125C, A126C, U129C, A130C
B7: chr8:30995801:30996592:-|three_prime_utr|ENSG00000172733|control|control|control (ssRNA)
RNA: GGGAGUUCUACAGUCCGACGAUCUUGUUUUUUUUAAUUCAUCAAGCCUUUCGUUUUCAAACCACCAUUUGUCAGCCUUGAGGUAGAGAGACAUAUAGAUUUGAAAAUACUUUCUUAAGAGAUCAUGUAACUAUAUAACUCUGACAACAGAGGAUUGAGCAUCA
B8: chr10:121957106:121957207:-|3pUTR|ENSG00000107672|msi1|total|mutant (ssRNA)
RNA: GGGAGUUCUACAGUCCGACGAUCUGUAUCGUACAUAUUGUAUGAUUCAACAUUUUUAAAGGCAGAUUGUUUUCCGUAAAAUGCCGCUUUUGACCGUUAAUAAAUUUGUCAUGGUUGUCUUUGAUUAAAGGAAACUCACCGCCACAACAGAGGAUUGAGCAUCA
B9: ENSG00000198589:be:win_9051|3pUTR|ENSG00000198589|bound_else_gene|NA|bound_elsewhere_windowed (ssRNA)
RNA: GGGAGUUCUACAGUCCGACGAUCGUAAAUGUAAUUUAAAACAUCUCAAUUAAGUCUGUCUAUCAAUAUUGUUCUUCAAGCAUGUUUUAGACCUAGAAAAGUAUGGUUUGGGGGAGGCUAUUUUAUUGUGUGGUUAGCACAAGGCAACAGAGGAUUGAGCAUCA
B10: chr21:14371318:14371404:-|3pUTR|ENSG00000155304|msi1_unk|FALSE|overlapping (ssRNA)
RNA: GGGAGUUCUACAGUCCGACGAUCUAUGAAUAACAAUCUGAAGUCUUUUCAUAAAAAAAAUUAAUAAACUUUAGUUGUACAUUUAGCCAGUGUUAUUUGAAGUAUGUAACUUUUAAAAUAUUAAGUGUCUUGUAUGAUUAGAAUCAACAGAGGAUUGAGCAUCA
B11: chr11:69651733:69651797:+|3pUTR|ENSG00000110092|msi1_unk|FALSE|overlapping (ssRNA)
RNA: GGGAGUUCUACAGUCCGACGAUCAAAACAUUUUAAAAACAUAGAAAAAUUCAGCAAACCAUUUUUAAAGUAGAAGAGGGUUUUAGGUAGAAAAACAUAUUCUUGUGCUUUUCCUGAUAAAGCACAGCUGUAGUGGGGUUCUAGCAACAGAGGAUUGAGCAUCA
B12: chr2:206311781:206311882:+|3pUTR|ENSG00000204186|unk|total|mutant (ssRNA)
RNA: B5 RNA with U24C, A25C, U31C, A32C, U83C, A84C, U121C, A122C, U133C, A134C
B13: chr10:121957106:121957207:-|3pUTR|ENSG00000107672|msi1|FALSE|bound_elsewhere (ssRNA)
RNA: B8 RNA with C73U, C74A, C83U, C84A, C93U, C94A
B14: ENSG00000150403:stop:overlap|stop_codon|ENSG00000150403|stop_codon|NA|stop_codon (ssRNA)
RNA: GGGAGUUCUACAGUCCGACGAUCUGUCCAGGUUCCUCAUGGGCAGUGCUCGGGGUGACAAAGAAGGCAACAGAACAGCCCUCUAGCAGAGCGUCAGUGCAGUCGUGUUAUCCCGGCUUUUACAGAAUAUUCUUGUCCUAUUUUCAACAGAGGAUUGAGCAUCA
B15: chr1:37566712:37566813:+|3pUTR|ENSG00000163879|unk|FALSE|unique (ssRNA)
RNA: GGGAGUUCUACAGUCCGACGAUCGCUUUAUUUCCCUAGCACUGGUGAAGGGCUUCAACUGUCAAACCUCAGAACAAAUGCAUUAGGGCCUUAGAAAUGUCAAUGGGGCAGGAAGAAAACACAAUUUCUAACUGCCUGUUUUUGCAACAGAGGAUUGAGCAUCA
B16: chr16:16142165:16142266:+|3pUTR|ENSG00000103222|msi1|total|mutant (ssRNA)
RNA: GGGAGUUCUACAGUCCGACGAUCAUUGAUGUGGGGUAAAUAUUAAGGAGAUGGCCUCAUGGGAAUUUGACCUUGACCCGAAACCGAGACUGAGAGUGAGCAACCAGCUGGAAGGUACUAUGCCAGUCCCCGCAGAAAAAUGUGCAACAGAGGAUUGAGCAUCA
B17: chr20:4701031:4701132:+|3pUTR|ENSG00000171867|msi1|total|mutant (ssRNA)
RNA: GGGAGUUCUACAGUCCGACGAUCCACCGUUUCUGUAAUUGGCUUUUGAAUCAAAGAACCGGGAGACAAUCUAAAAAAUAUCUCCGGUUGGAGAUGACAGAAAUAUGAUUGAUUUGAAGUGGAAAAAGAAAUUCUGUUAAUGUUCAACAGAGGAUUGAGCAUCA
B18: chr19:21059139:21059240:+|3pUTR|ENSG00000118620|unk|total|mutant (ssRNA)
RNA: GGGAGUUCUACAGUCCGACGAUCGUAAAAAUGAAAAUAUUUAAUCCAAAAUUAAGUCUAUGUAAAUAUCAGAGAAUUUACUGCCGAAAUAUAUAAGGCACUGAGACUUCAGAUAUUAUACUAAAUCAGAGUGCUGAGUACCGACAACAGAGGAUUGAGCAUCA
B19: chr17:42200006:42200107:-|3pUTR|ENSG00000173757|unk|total|mutant (ssRNA)
RNA: GGGAGUUCUACAGUCCGACGAUCAAGCUGCCGUUUGCCUUGGCUUGGUUUCAUACACUGAUUUAUUUUUCUAUGCCAGGCAGCCGAGUCUCUCUGCCUCUGAGGAGCAGGCUACCCGCAUCCCACUCAGCCCCUCCCUACCCCCAACAGAGGAUUGAGCAUCA
B20: chr20:3582170:3582271:+|CDS|ENSG00000088812|msi1|FALSE|bound_elsewhere (ssRNA)
RNA: GGGAGUUCUACAGUCCGACGAUCGGCCUUCGGAAGAUCAAUGUGUCCUACUGGUGCUGGGAAGAUAUGUCCCCAUUUACAAAUAGUUUACUACAGUGGAUGCCGUCUGAGCCCAGUGAUGCUGGAUUCUGUGGAAUUUUAUCACAACAGAGGAUUGAGCAUCA
B21: chr3:10101824:10101929:+|3pUTR|ENSG00000144554|unk|total|mutant (ssRNA)
RNA: GGGAGUUCUACAGUCCGACGAUCAAAAUCUCUGAGUCAUGAUUCUGGACUUUGGGAGCCCGUUUUGAAACUCUGAUUUAUUGCCGAACUCCGGCUUGUACCAAUUUUACAAAUAAAUUCUGUUCUAAGUUCUGCCUCAGUUGCCAACAGAGGAUUGAGCAUCA
B22: ENSG00000166086:stop:overlap|stop_codon|ENSG00000166086|stop_codon|NA|stop_codon (ssRNA)
RNA: GGGAGUUCUACAGUCCGACGAUCUCCUGCUGCUGCUUUUCAGGGAGUCAAGUCUAGUCUGCUUUCCAAGGCUGCAUUCUAAGUAGUGAAGCCUCAACUUCAUAUUUACCUAAAGCAGGACACCACACUCUUCCCCUGGCAGCCCAACAGAGGAUUGAGCAUCA

What follows are binders tested against MSI1 full-length (mouse, UniProt Q61474 1-362) (assay: nsRBNS (natural sequence RNA bind-n-seq); RBNS binding buffer (assumed for nsRBNS): 25 mM Tris pH 7.5, 150 mM KCl, 3 mM MgCl2, 0.01% Triton X-100, 500 ug/ml BSA, 20 U/ml SUPERase-In, 4 C; UNK is unkempt and MSI1 is Musashi-1; names of the RNAs are library labels; protein concentration not given here; high values mean tight binding).
Sequence of MSI1 full-length (Q61474 whole entry): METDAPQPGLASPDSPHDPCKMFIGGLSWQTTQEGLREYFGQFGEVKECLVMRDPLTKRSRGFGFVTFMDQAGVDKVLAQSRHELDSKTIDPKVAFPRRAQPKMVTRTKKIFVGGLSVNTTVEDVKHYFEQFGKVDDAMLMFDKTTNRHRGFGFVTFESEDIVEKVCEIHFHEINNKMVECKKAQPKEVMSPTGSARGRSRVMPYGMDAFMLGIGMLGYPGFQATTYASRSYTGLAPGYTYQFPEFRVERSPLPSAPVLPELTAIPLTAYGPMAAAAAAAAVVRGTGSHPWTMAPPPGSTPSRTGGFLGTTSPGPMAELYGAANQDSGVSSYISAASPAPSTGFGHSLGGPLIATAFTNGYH

Binder | binding signal [enrichment R]
B1 | 0.398
B2 | 0.796
B3 | 17.8
B4 | 58.4
B5 | 16.7
B6 | 0.383
B7 | 0.712
B8 | 0.237
B9 | 3.05
B10 | 6.15
B11 | 13.6
B12 | 0.669
B13 | 17.9
B14 | 0.829
B15 | 0.39
B16 | 0.411
B17 | 0.277
B18 | 4.16
B19 | 0.705
B20 | 0.86
B21 | 0.338
B22 | 0.461
